The list is not random: actives were taken first. Their share in the collection is about 4.5%.
tim23-1 inh: growth inhibitors of tim23-1 mutant yeast | S. cerevisiae tim23-1 growth, BacTiter-Glo luminescence, 24 h | inhibition, % at 20 µM | 1.3% of 330,000 active | AID 463212;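 active = growth inhibition of the mutant yeast at or above 50%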;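 note: temperature-sensitive mutant grown at 25 °C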
NALP3 yeast inh: NALP3 inhibition in yeast | Yeast reconstituted NLRP3/ASC/caspase-1, beta-gal luminescence, 24 h | inhibition, % at 10 µM | 0.39% of 330,000 active;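 active = inhibition of 50% or more; inactive = inhibition below 50%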
SKKanGAS inh: blocks kanamycin growth of S. pyogenes SKKanGAS strain. BacTiter-Glo, 6 h. inhibition, % at 7.5 µM. 1.3% of 300,000 active;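 active = mean replicate score, as percent of positive control median, at least 50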;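 note: strain carries kanamycin resistance gene driven by streptokinase promoter and grows in 40 µg/ml kanamycin; loss of luminescence reflects streptokinase promoter inhibition or plain growth inhibition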
TIM10 inh: inhibits growth of TIM10 yeast strain; S. cerevisiae TIM10 strain growth, BacTiter-Glo luminescence, 24 h; inhibition, % at 10 µM; 1.4% of 330,000 active; AID 463195;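 active = inhibition of 40% or more at the single tested concentration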;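 note: wild-type TIM10 isogenic control strain grown at permissive 25 °C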
tim10-1 inh: inhibits growth of tim10-1 mutant yeast | S. cerevisiae tim10-1 ts strain growth, BacTiter-Glo, 24 h | inhibition, % at 20 µM | 2.2% of 330,000 active;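 active = inhibition of at least 40%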;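 note: mutant grown at 25 °C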
PfHsp90 set2: reduces growth (ATP signal) of yeast expressing P. falciparum Hsp90 | S. cerevisiae expressing PfHsp90, BacTiter-Glo ATP, 48 h; yeast lacking PDR1 and PDR3 efflux regulators | inhibition, % at 9.4 µM | 0.32% of 310,000 active;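 active = every replicate shows inhibition above about 80%, whatever the replicate mean, limit read from the data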
tim10-1 conf: tim10-1 yeast growth inhibition, confirmed. shares compounds with tim10-1 inh. S. cerevisiae tim10-1 ts strain growth, BacTiter-Glo, 24 h. inhibition, % at 20 µM. 56% of 7,400 active;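 active = inhibition of yeast growth at or above a set limit in either of two repeat tests at 20 µM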;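 note: tim10-1 mutant grown at permissive 25 °C to find synthetic lethal compounds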
A number is an active result.

Results for Nc1ccccc1C(=O)/C=C/c1ccc2c(c1)OCO2 ?
tim23-1 inh: inactive; NALP3 yeast inh: inactive; SKKanGAS inh: inactive; TIM10 inh: inactive; tim10-1 inh: 44; PfHsp90 set2: inactive; tim10-1 conf: 39

How did CCN1CCN(c2nnc(-c3ccccc3)c3ccccc23)CC1 do in these assays?
tim23-1 inh: inactive; NALP3 yeast inh: inactive; SKKanGAS inh: inactive; TIM10 inh: inactive; tim10-1 inh: inactive; PfHsp90 set2: inactive

What do the screens show for `CN(C)CCN(C(=O)c1cccc2ccccc12)c1nc2cc3c(cc2s1)OCO3`?
tim23-1 inh: inactive; NALP3 yeast inh: inactive; SKKanGAS inh: inactive; TIM10 inh: inactive; tim10-1 inh: 45; PfHsp90 set2: inactive; tim10-1 conf: inactive

Results for O=C(NC12CC3CC(CC(C3)C1)C2)c1ccc(-c2ccc(Cl)cc2)o1 ?
tim23-1 inh: inactive; NALP3 yeast inh: inactive; SKKanGAS inh: inactive; TIM10 inh: inactive; tim10-1 inh: inactive; PfHsp90 set2: inactive

Results for CCOc1ccc2nc(NCCCNS(=O)(=O)c3ccc(F)cc3)c(C#N)cc2c1 ?
tim23-1 inh: inactive; NALP3 yeast inh: inactive; SKKanGAS inh: inactive; TIM10 inh: inactive; tim10-1 inh: 42; PfHsp90 set2: inactive; tim10-1 conf: inactive

How did N#Cc1cccc(-n2c(-c3ccccc3)nnc2-c2ccccc2)c1C#N do in these assays?
tim23-1 inh: inactive; NALP3 yeast inh: inactive; SKKanGAS inh: inactive; TIM10 inh: inactive; tim10-1 inh: 46; PfHsp90 set2: inactive; tim10-1 conf: 35

What do the screens show for `COc1cc2c(cc1OC)C1=NC(=O)CN1C(SCc1ccccc1C)=N2`?
tim23-1 inh: inactive; NALP3 yeast inh: inactive; SKKanGAS inh: inactive; TIM10 inh: inactive; tim10-1 inh: 41; PfHsp90 set2: inactive; tim10-1 conf: inactive

How did COc1ccc(C(=O)CSc2nc3ccccc3n2CC(=O)c2ccccc2)cc1 do in these assays?
tim23-1 inh: inactive; NALP3 yeast inh: inactive; SKKanGAS inh: inactive; TIM10 inh: inactive; tim10-1 inh: inactive; PfHsp90 set2: inactive

Results for CC1CCN(C(=O)c2ccc3c(c2NCCO)C(=O)c2ccccc2C3=O)CC1 ?
tim23-1 inh: inactive; NALP3 yeast inh: inactive; SKKanGAS inh: inactive; TIM10 inh: inactive; tim10-1 inh: 42; tim10-1 conf: inactive

Results for COc1cc(/C=C2\SC(=S)N(NC(=O)c3ccccc3O)C2=O)ccc1O ?
tim23-1 inh: inactive; NALP3 yeast inh: inactive; SKKanGAS inh: inactive; TIM10 inh: inactive; tim10-1 inh: 44; PfHsp90 set2: inactive; tim10-1 conf: 32

How did Cc1ccc(C(=O)CCC(=O)Nc2ncccc2C)cc1 do in these assays?
tim23-1 inh: inactive; NALP3 yeast inh: inactive; TIM10 inh: inactive; tim10-1 inh: inactive; PfHsp90 set2: inactive

Results for CCCN(Cc1nnc(-c2ccccc2Cl)o1)C(=O)COc1ccc(Cl)cc1 ?
tim23-1 inh: inactive; NALP3 yeast inh: inactive; TIM10 inh: inactive; tim10-1 inh: inactive; PfHsp90 set2: inactive

How did CCCN1C(=O)/C(=N\OCC(=O)NC23CC4CC(CC(C4)C2)C3)c2ccccc21 do in these assays?
tim23-1 inh: inactive; NALP3 yeast inh: inactive; SKKanGAS inh: inactive; TIM10 inh: inactive; tim10-1 inh: 42; PfHsp90 set2: inactive; tim10-1 conf: inactive

Results for CCn1c(CSc2nc3ccccc3s2)n[nH]c1=S ?
tim23-1 inh: inactive; NALP3 yeast inh: inactive; SKKanGAS inh: inactive; TIM10 inh: inactive; tim10-1 inh: 42; PfHsp90 set2: inactive; tim10-1 conf: 32

What do the screens show for `Cc1ccc(CCNC(=O)C2CCCN(S(=O)(=O)N3CC(C)CC(C)C3)C2)cc1` (centres undefined)?
tim23-1 inh: inactive; NALP3 yeast inh: inactive; SKKanGAS inh: inactive; TIM10 inh: inactive; tim10-1 inh: inactive; PfHsp90 set2: inactive

How did O=C(CNc1ccc(Cl)c(C(F)(F)F)c1)N1CCN(S(=O)(=O)c2ccccc2)CC1 do in these assays?
PfHsp90 set2: inactive

What do the screens show for `COc1ccc(C(=O)c2ccc(OC)c(OC)c2)cc1OC`?
tim23-1 inh: inactive; NALP3 yeast inh: inactive; SKKanGAS inh: inactive; TIM10 inh: inactive; tim10-1 inh: inactive; PfHsp90 set2: inactive

Source: PubChem BioAssay
